Tgondii IFNg = T. gondii growth inhibition with IFN-gamma, primary screen, cell-based | Toxoplasma gondii growth in IFN-gamma-treated host cells; active compounds read low | activity change, negative = inhibition, % (no concentration beside the values) | 69,000 compounds, 3.8% hits | AID 1259416, 2018; in the data active means activity change below about -70%, passing the limit was not always enough;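 further: host cells are HeLa cells infected with Toxoplasma gondii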
Starred values were filed as active, the others as inactive; i = inactive. Only a selection was taken, and hits are over-represented in it overall.

SMILES | Tgondii IFNg
CCOC(=O)C1CCCN(Cc2nc(NCc3cccs3)c3ccccc3n2)C1 (stereo unspecified) | -8
O=C(Cc1ccc(OC(F)(F)F)cc1)N1CCc2[nH]cnc2C12CCCC2 | -80*
CCCN1C(=O)C2(NCCc3c2[nH]c2ccc(OC)cc32)c2cc(Br)ccc21 (stereo unspecified) | 53
CN1CCN(C2Cc3ccccc3Sc3ccc(Cl)cc32)CC1 (stereo unspecified) | -82*
c1ccc(CSc2nccc(-c3ccc4c(c3)CCO4)n2)cc1 | -81*
Cc1c[nH]c(C(=O)N2CCOC(Cc3cccc(C(F)(F)F)c3)C2)c1 (stereo unspecified) | -12
COc1cccc(C(=O)NCCc2csc(-c3cccc(F)c3)n2)c1 | -48
CCc1nc(OCC(=O)NCc2ccc3c(c2)OCO3)c2ccccc2n1 | 10
O=C1NCc2c1c1c3ccccc3[nH]c1c1[nH]c3ccccc3c21 | 1
COc1c(F)cccc1C(=O)N1C[C@H]2OC(=O)N(Cc3ccccn3)[C@H]2C1 | -4
CN(C)CCN1C(=O)c2cccc3cc(N)cc(c23)C1=O | -77*
COCCN1C(=O)CC2C1CCN2S(=O)(=O)c1cn(C)cn1 (stereo unspecified) | 83
O=C(O)c1cccc(N2C(=O)CCCC2=O)c1 | -16
Clc1cc2c(cc1CN1CCCC1c1ccccn1)OCO2 (stereo unspecified) | 2
CC(C)c1c(O)ccc2c1CCC1C(C)(C)CCC[C@]21C (stereo partly specified) | -46
COc1ccc(CCC(=O)N2CCC3(CC2)Nc2cc(F)ccc2-n2cccc23)cc1 | -75*
COC(=O)c1ccc(S(=O)(=O)Nc2ccc(N3CCOCC3)cc2)n1C | -40
Cc1ccc(-n2ncc3c(-n4nc(C)cc4NC(=O)C4CCCC4)ncnc32)c(C)c1 | -106*
CCOC(=O)c1nc(Nc2ccc(C)cc2Cl)c2ccccc2n1 | -37
N=C(N=C(N)N)N1CCOCC1 | 11
Cc1ccc2[nH]c(-c3nc(CCN(C)C(=O)c4cccn4C)no3)cc2c1 | 48
COc1cc(-c2coc3cc(OC)c(OC)c(OC)c3c2=O)cc(OC)c1OC | 2
COc1ccc(CCNC(=O)CN(C)C2CCOC(C)(C)C2)cc1 (stereo unspecified) | -46
Cc1cccc(S(=O)(=O)NCCc2sc(-c3cccc(F)c3)nc2C)c1 | 32
COCCO[C@H]1CCN(C(=O)c2ccoc2C)[C@H]1Cc1ccccc1 | 16
SMILES | Tgondii IFNg
COc1cccc(Cl)c1-c1cc(CO)ccn1 | -3
COc1cc(N2CCC3(CC2)OCC(=O)NC3C)ncn1 (stereo unspecified) | -1
CN1C(=O)c2cc(NC(=O)Nc3ccc(Cl)cc3)ccc2OC[C@@H]2O[C@@H](CC(=O)NCCN3CCCCC3)CC[C@H]21 | -42
CNC(=O)CN1CCCC12CCN(c1ccccc1F)CC2 | -37
CCc1nc(OCC(=O)Nc2ccccc2Br)c2ccccc2n1 | 0
COc1cc(C2c3c([nH]c(=O)[nH]c3=O)Nc3ccc4ccccc4c32)ccc1OC(C)=O (stereo unspecified) | -112*
COCCN1CCC2(CCCN(C(=O)c3ccoc3)C2)CC1 | 1
CN1CCC2(CN(c3ncccn3)CC23CCN(C(=O)c2cccnc2)CC3)C1=O (stereo unspecified) | 22
COc1ccc(-c2nc(NCCCN3CCC(Cc4ccccc4)CC3)c3ccccc3n2)cc1 | -55
Cc1ccccc1C(=O)O/N=C1\C(=O)c2ccccc2-c2ccccc21 | -86*
CCCc1ncc(-c2ccncc2C)c(C2CCCN2C(=O)c2sc(NC)nc2C)n1 (stereo unspecified) | -13
COCCn1cc2c(n1)C(CNC(=O)c1cnc(C)cn1)OCC2 (stereo unspecified) | 9
O=C(Cn1ncc2c(N3CCCCCC3)ncnc21)NCc1cc(F)cc(F)c1 | 58
O=C(O)CCC(=O)Nc1ccc(S(=O)(=O)N2CCCC2)cc1 | 151
CCOc1ccc(S(=O)(=O)n2cc(F)c(=O)[nH]c2=O)cc1 | -85*
CCCN1C(=O)CCc2cc(NC(=O)C(C)(C)C)ccc21 | 69
COc1ccc2c(c1)NC1(CCN(S(=O)(=O)c3ccccc3F)CC1)c1cccn1-2 | -10
CC(C)CN(C[C@@H](OP(=O)(O)O)[C@H](Cc1ccccc1)NC(=O)O[C@H]1CCOC1)S(=O)(=O)c1ccc(N)cc1 | -5
O=C(CC1SC(=Nc2ccccc2)NC1=O)Nc1ccccc1 (stereo unspecified) | -19
C[C@H](CO)N1C[C@H](C)[C@H](CN(C)Cc2cccc(C(F)(F)F)c2)OCc2cnnn2CCCC1=O | 179
CCCN(CCC)S(=O)(=O)c1ccc(C(=O)ON=C2C3CC4CC(C3)CC2C4)cc1 | -79*
CC(=O)N1CCO[C@@H]2CN(Cc3nccs3)C[C@H]2C1 | 40
Cc1cc(C)cc(NC(=O)CSc2nnnn2-c2ccc3c(c2)OCO3)c1 | -13
CN1CCN2CCN(Cc3nc4c(s3)CCCC4)CC2C1=O (stereo unspecified) | 59
Cc1noc(=O)c(C)c1-c1ccc(Cl)c(C(=O)NC(C)C2CC3CCC2C3)c1 (stereo unspecified) | -22
